We go through 88 molecules from paper PMC4336329 (PLoS ONE, 2015).

Among all 310,000 compounds or so, about 14,000 (4.5%) showed an effect of 50% or more. Effects have a minus sign here. What follows is part of a selection rich in strong results, with near analogues and random picks from the rest.
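Note: peak tail current of the secondary pulse compared with the same well before compound.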

The target of the experiment is human ether-à-go-go-related gene (hERG) potassium channel (human, UniProt Q12809). In words: primary screen, population patch clamp on CHO cells stably expressing hERG; higher = less effect of the substance.
Chain of human ether-à-go-go-related gene (hERG) potassium channel (Q12809 whole entry, looked up): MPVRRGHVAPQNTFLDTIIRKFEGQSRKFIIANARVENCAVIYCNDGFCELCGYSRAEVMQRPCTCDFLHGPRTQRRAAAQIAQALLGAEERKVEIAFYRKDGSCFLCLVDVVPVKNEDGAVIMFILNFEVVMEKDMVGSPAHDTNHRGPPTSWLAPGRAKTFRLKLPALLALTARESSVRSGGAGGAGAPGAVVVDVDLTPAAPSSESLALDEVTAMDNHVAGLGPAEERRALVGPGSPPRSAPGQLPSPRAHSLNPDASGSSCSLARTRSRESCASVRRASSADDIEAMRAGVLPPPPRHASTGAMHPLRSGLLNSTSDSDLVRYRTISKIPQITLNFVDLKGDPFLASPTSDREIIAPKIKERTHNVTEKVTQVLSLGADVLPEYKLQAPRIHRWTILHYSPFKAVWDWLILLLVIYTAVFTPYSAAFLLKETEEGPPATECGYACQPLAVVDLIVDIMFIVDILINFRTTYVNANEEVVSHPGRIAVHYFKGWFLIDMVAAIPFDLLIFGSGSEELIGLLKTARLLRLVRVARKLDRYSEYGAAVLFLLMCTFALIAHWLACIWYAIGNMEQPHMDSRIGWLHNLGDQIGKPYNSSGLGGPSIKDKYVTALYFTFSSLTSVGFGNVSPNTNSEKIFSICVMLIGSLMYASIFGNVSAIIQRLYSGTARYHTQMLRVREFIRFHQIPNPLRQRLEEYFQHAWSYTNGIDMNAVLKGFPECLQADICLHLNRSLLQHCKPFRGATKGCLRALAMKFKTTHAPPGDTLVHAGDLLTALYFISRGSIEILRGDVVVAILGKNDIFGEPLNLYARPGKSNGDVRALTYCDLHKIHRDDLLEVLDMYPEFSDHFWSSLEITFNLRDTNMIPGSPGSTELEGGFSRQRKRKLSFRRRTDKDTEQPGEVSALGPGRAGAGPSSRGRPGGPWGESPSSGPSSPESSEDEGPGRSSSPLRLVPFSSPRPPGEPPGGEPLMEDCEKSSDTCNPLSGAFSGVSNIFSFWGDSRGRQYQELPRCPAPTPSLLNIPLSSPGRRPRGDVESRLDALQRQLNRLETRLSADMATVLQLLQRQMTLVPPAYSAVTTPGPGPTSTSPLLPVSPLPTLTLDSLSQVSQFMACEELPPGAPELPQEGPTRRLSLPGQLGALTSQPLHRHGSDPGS
On to `CCCCOc1ccc(/C=C/C2=CC(C)(C)NC(=S)N2)cc1OCC`, for which the “hERG current change (%, negative = inhibition) at 10uM” value is listed as 7.58%. As for `CCc1cccc(NC(=O)CCSCCC(=O)Nc2cccc(CC)c2)c1`, the figure is -9.75%. As for `CCOC(=O)Cn1c(=NC(=O)c2cccs2)sc2cc(C(=O)OC)ccc21`, the figure is 17.4%; as for `CN(CC(=O)Nc1ccccc1Br)C(=O)CN(C)C1CCCCC1`, 7.12%; as for `COc1ccccc1NC(=O)C1CCCCN1S(=O)(=O)c1ccc(F)cc1` (stereo not shown), -27.9%.

In the case of `COc1ccc(/C=N\NC(=O)CNC(=O)C2COc3ccccc3O2)cc1[N+](=O)[O-]` (stereo not shown), the “hERG current change (%, negative = inhibition) at 10uM” value is -73.8%. For `O=C(NCc1ccco1)C1CCN(C(=O)c2cc3sccc3n2Cc2ccc(Cl)cc2)CC1` the value was -64.8%. For `CCOC(=O)c1cccc(NC(=O)/C=C/c2cccc([N+](=O)[O-])c2)c1` the value was -15.4%; for `O=C(Nc1ccc(C(=O)O)cc1)/C(=C\c1ccc2c(c1)OCO2)NC(=O)c1ccccc1`, 22%; for `CN(C)C(=O)COC(=O)[C@H](Cc1ccccc1)NC(=O)c1ccco1`, 7.23%. As for `Cc1cc(C)nc(N(C#N)CC(=O)N2CCC(C(N)=O)CC2)n1`, the figure is 20.1%. Take `S=c1[nH]nc(-c2ccccc2)n1/N=C/c1ccc(-c2ccccc2Cl)o1`: the “hERG current change (%, negative = inhibition) at 10uM” value is recorded as 25.4%.

For `COc1ccc(C(=O)NC2=C(C#N)CCC2)cc1OC`, the “hERG current change (%, negative = inhibition) at 10uM” value is 9.08%. For the molecule `COc1ccc(OC)c2nc(-c3ccc4c(c3)OCO4)ccc12`, the “hERG current change (%, negative = inhibition) at 10uM” value is 10.4%.

With `CCCC(=O)N(CCc1ccc(OC)cc1)Cc1nc2ccccc2c(=O)[nH]1`, the “hERG current change (%, negative = inhibition) at 10uM” value turned out to be -8.61%. For `O=C(COc1ccc(Cl)cc1)Nc1cccc(-c2ccc(N3CCOCC3)nn2)c1` the value was 0.684%. As for `Cc1csc(=O)n1CCC(=O)OCC(=O)c1c(N)n(CC(C)C)c(=O)n(C)c1=O`, the figure is -26.2%. For `C=CCNc1nc(C2(C)CC3(CC(C)OC3=O)C(=O)O2)cs1` (stereo not shown) the value was -4.86%; for `O=C(c1cccc(Cl)c1)N1CCN(Cc2ccccc2)CC1`, -8.35%; for `O=S(=O)(NC1CCCCC1N1CCCCC1)c1ccc(Cl)cc1` (stereo not shown), -5.16%.

As for `CCN(CC)CCn1c2c(c(SCC(=O)Nc3cc(C)ccc3C)nc1=O)CCC2`, the “hERG current change (%, negative = inhibition) at 10uM” value was -61%. As for `CCOC(=O)c1cc(-c2ccccc2)nn1Cc1cc(C)no1`, the figure is -4.06%; as for `N#Cc1ccsc1NC(=O)COC(=O)c1cc(Br)ccc1O`, -22.2%. For `Cc1ccc(CN2CCN(/N=C/c3ccc(O)c(O)c3)CC2)cc1`, the “hERG current change (%, negative = inhibition) at 10uM” value is -21.7%. For `Cc1ccc(Nc2nc(CSc3nnnn3-c3ccccc3)cs2)cc1` the value was 14.7%; for `Cc1onc(-c2ccccc2Cl)c1C(=O)Nc1ccc(S(=O)(=O)NCC2CCCO2)cc1` (stereo not shown), -10.5%; for `CCn1cnc2c1c(=O)n(CC(=O)Nc1ccc(C(N)=O)cc1)c(=O)n2Cc1ccccc1`, 13.8%.

Take `Cc1cc(Nc2ccccc2O)c2ccccc2n1.Cl`: the “hERG current change (%, negative = inhibition) at 10uM” value was determined as -18.6%. Turning to `Cc1ccc(C)c(COc2coc(CN3CCN(C(=O)c4ccco4)CC3)cc2=O)c1`, the “hERG current change (%, negative = inhibition) at 10uM” value is listed as -100%. For `Cc1ccc(C(=O)Nc2cccc(NC(=O)c3ccc(C)cc3)n2)cc1` the value was 2.01%. As for `CCOC(=O)C1=C(C)N(C)C(=O)NC1c1ccccc1OC` (stereo not shown), the figure is -12.1%; as for `N/C(=N\OC(=O)CCCc1ccccc1)c1cccc([N+](=O)[O-])c1`, -3.9%.

Regarding `CCCCNC(=O)c1ccc2c(c1)ncn2C1CCCC1`, the “hERG current change (%, negative = inhibition) at 10uM” value was -16.7%. Take `Cc1noc(/C=C/c2nn(C)cc2Cl)c1[N+](=O)[O-]`: the “hERG current change (%, negative = inhibition) at 10uM” value was 16.6%. As for `CCn1ccnc1CN1CCc2c([nH]c3ccccc23)C1CC(C)C` (stereo not shown), the figure is -67.9%; as for `COC(=O)CC1C(=O)NCCN1C(=O)CSc1nc2cc(Cl)ccc2o1` (stereo not shown), 13.5%. Regarding `Cc1cc(C(=O)O)cc(Br)c1N`, the “hERG current change (%, negative = inhibition) at 10uM” value is 4.61%. For `COc1ccc(C(CNC(=O)c2ccc(-c3ccccc3Cl)o2)N2CCOCC2)cc1` (stereo not shown) the value was -23.7%; for `COc1ccc(C)cc1NC(=O)CNc1ccccc1CN(C)C1CCCCC1`, -19.6%; for `Cc1cccc(C)c1-n1c(C)cc(/C=N/NC(=O)c2ccncc2)c1C`, -12%.

Turning to `O=C(CSc1nnc(CNC(=O)c2cccs2)o1)Nc1cccc(F)c1`, the “hERG current change (%, negative = inhibition) at 10uM” value is on record as 4.85%. As for `COC(=O)c1ccc2c(=O)n(CCN3CCOCC3)c(SCC(=O)Nc3ccccc3Cl)nc2c1`, the figure is -33.4%.

Consider `O=C(CN1CCSCC1)N/N=C/c1ccccc1F`, for which the “hERG current change (%, negative = inhibition) at 10uM” value is 0.735%.

As for `CCCC(=O)c1ccc(-c2ccccc2)cc1`, the “hERG current change (%, negative = inhibition) at 10uM” value is on record as -4.95%. As for `O=C(NCc1ccccc1)c1cccc(OCC(=O)N2CCN(C(=O)c3ccco3)CC2)c1`, the figure is -41.1%; as for `CN1C(CC(O)c2ccccc2)CCCC1CC(O)c1ccccc1.Cl` (stereo not shown), -67.8%; as for `CC(=O)c1ccc(N2CCN(C(=O)/C=C/c3ccc4ccccc4n3)CC2)cc1`, -54.4%. For `CCn1cc(CN2CCC(n3nccc3NC(=O)CCc3ccccc3)CC2)cn1` the value was 2.28%; for `CC(C)(C)n1nnnc1C(c1cccc(C#N)c1)N1CCN2CCCC2C1` (stereo not shown), 4.48%; for `COc1ccc(-n2nc(C(=O)NCc3ccco3)c3ccccc3c2=O)cc1`, -17.1%. For `COc1ccc(CC(NC(C)=O)C(=O)NC2CCN(S(=O)(=O)c3ccccc3)CC2)c(OC)c1` (stereo not shown) the value was 20.5%.

With `Cc1cccc(NC(=O)Nc2cc(C)on2)c1`, the “hERG current change (%, negative = inhibition) at 10uM” value worked out at 9.14%. As to `O=C(CCCN1C(=O)C2CCCCN2C1=O)N1CCN(c2ccc([N+](=O)[O-])cc2)CC1` (stereo not shown), the “hERG current change (%, negative = inhibition) at 10uM” value is listed as -74.7%.

As for `CCOC(=O)c1c(CSc2ccc(CC)cc2)oc2ccc(O)c(CN(C)C)c12.Cl`, the “hERG current change (%, negative = inhibition) at 10uM” value is -55.3%.

`BrCC(Br)C1CCC(Br)C(Br)C1` (stereo not shown): the “hERG current change (%, negative = inhibition) at 10uM” value was found to be 20.6%. As for `CC(=O)c1cccc(NC(=O)c2cc(-c3cccs3)on2)c1`, the figure is 27%; as for `COCCCNc1ncnc2c1nc1n2CCCC1`, 18.6%; as for `O=C(c1cccc(Br)c1)N1CCN(c2ccccn2)CC1`, -4.19%. With `COc1ccc(OC)c(S(=O)(=O)N2CCN(C(=O)c3cc(C4CC4)nn3-c3ccccc3)CC2)c1`, the “hERG current change (%, negative = inhibition) at 10uM” value is given as -11.1%. For `COc1cc(Cl)c(CN2CCC(CO)(CCOc3ccccc3)CC2)cc1OC` the value was -80.7%; for `O=C(NCCCN1CCCCCC1)c1ccc2c(Cl)c3c(nc2c1)CCCC3`, -53%; for `N=C1C(c2ccccc2)=C(O)CN1Cc1ccco1`, 6.39%.

As for `Cc1ncc2c(c1OC(=O)c1ccc([N+](=O)[O-])cc1)COC(C)(C)OC2`, the “hERG current change (%, negative = inhibition) at 10uM” value was -65.8%. Consider `COc1cccc(CNC(=O)CN2CCC(c3nc4ccc(C)cc4[nH]3)CC2)c1`, for which the “hERG current change (%, negative = inhibition) at 10uM” value was -68.4%. Regarding `O=C(O)/C=C/c1ccc(O)c(O)c1`, the “hERG current change (%, negative = inhibition) at 10uM” value is given as 13.1%. For `Cc1ccccc1CCNCc1ccc(Br)cc1` the value was -53.6%; for `CCOc1ccc(S(=O)(=O)N2CCC(C(=O)NCc3ccccc3CN3CCCC3)CC2)cc1`, -64.3%. As for `COc1ccc2c(c1)OC[C@H]1[C@H]2N2C(=O)CN(CC3CCCO3)C(=O)[C@@]2(C)[C@H]1c1ccccc1` (stereo partly shown), the figure is -1.62%; as for `COc1cc(NC(=S)NCCC(c2ccccc2)c2ccccc2)cc(OC)c1`, 3.35%. As for `Cc1nc(NNC(=O)c2ccc(Cl)cc2Cl)cc(-c2ccccc2)n1`, the figure is 6.97%. `Cc1ccccc1CN1CCC(CNC(=O)C2CCCN(c3ncnc4c3nc3n4CCCCC3)C2)CC1` (stereo not shown): the “hERG current change (%, negative = inhibition) at 10uM” value was -7.3%. `O=C(CN(c1ccccc1)S(=O)(=O)c1ccccc1)Nc1ccc(F)cc1`: the “hERG current change (%, negative = inhibition) at 10uM” value is given as 22.6%.

Turning to `Cc1oc(-c2cccc3ccccc23)nc1CN1CCC[C@H]1CO`, the “hERG current change (%, negative = inhibition) at 10uM” value worked out at -12.2%.

Turning to `O=C(COc1ccc(Br)cc1Br)NC(=O)NC1CCCC1`, the “hERG current change (%, negative = inhibition) at 10uM” value is listed as 22.3%. For the molecule `COc1ccccc1N1CCN(C(=O)c2ccc(Cl)c(S(=O)(=O)NCc3ccco3)c2)CC1`, the “hERG current change (%, negative = inhibition) at 10uM” value was -14.2%.

As for `O=C1N(CC(=O)N2CCc3ccccc32)CCN1Cc1ccccc1Cl`, the “hERG current change (%, negative = inhibition) at 10uM” value came out at -12.1%. As for `O=C(Nc1ccccc1O)c1ccc(C(=O)c2ccccc2)o1`, the figure is 11.2%; as for `Cc1ccc(C)c2c1cc(C)c1nnc(SCC(=O)Nc3nc4c(s3)CCCC4)n12`, 1.01%; as for `COc1ccccc1/C=C(\C#N)C(=O)c1cccn1C`, 5.95%. For `CCN(CC)C(C(=O)Nc1ccc(C(C)C)cc1)c1ccc2c(c1)OCO2` (stereo not shown) the value was -9.99%; for `CCn1c(N2CCN(C(=S)NCC(C)C)CC2)nc2ccccc21`, -30.4%; for `CC(C)(C)c1ccc(NC(=O)COc2ccc(-n3ccnc3)cc2)cc1`, -56.5%.

`O=C(O)c1ccc(/C=N/NC(=O)c2ccc3c(c2)OCCO3)cc1`: the “hERG current change (%, negative = inhibition) at 10uM” value is on record as 16.1%.

Turning to `S=c1[nH]nc(-c2ccncc2)n1/N=C/C=C/c1ccccc1`, the “hERG current change (%, negative = inhibition) at 10uM” value is recorded as 8.71%. For `COc1cc(SC)ccc1C(=O)N1CCN(c2ccccc2OC)CC1` the value was -24.5%; for `Cc1cc(N)n2nc(-c3ccc(C(C)(C)C)cc3)cc2n1`, 8.26%.

For `COc1ccc(-c2nnc(SCC(N)=O)n2N)cc1`, the “hERG current change (%, negative = inhibition) at 10uM” value is on record as 6.29%. For `Cc1nn(Cc2ccccc2)c(C)c1/C=N/NC(=O)c1ccncc1` the value was -46.4%.
